SIAE inh = human SIAE inhibition, primary screen; SIAE FP-Rh probe binding, fluorescence polarization; inhibition, % at 9.66 µM; 0.69% of 370,000 active;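 active means inhibition above a cutoff: mean of compounds within the control limits plus 3 SD of those, cut at about 17% in these data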;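 further: 0% = plate median of compound wells and 100% = probe without SIAE protein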
Target sequence (Q9HAT2 whole entry, looked up): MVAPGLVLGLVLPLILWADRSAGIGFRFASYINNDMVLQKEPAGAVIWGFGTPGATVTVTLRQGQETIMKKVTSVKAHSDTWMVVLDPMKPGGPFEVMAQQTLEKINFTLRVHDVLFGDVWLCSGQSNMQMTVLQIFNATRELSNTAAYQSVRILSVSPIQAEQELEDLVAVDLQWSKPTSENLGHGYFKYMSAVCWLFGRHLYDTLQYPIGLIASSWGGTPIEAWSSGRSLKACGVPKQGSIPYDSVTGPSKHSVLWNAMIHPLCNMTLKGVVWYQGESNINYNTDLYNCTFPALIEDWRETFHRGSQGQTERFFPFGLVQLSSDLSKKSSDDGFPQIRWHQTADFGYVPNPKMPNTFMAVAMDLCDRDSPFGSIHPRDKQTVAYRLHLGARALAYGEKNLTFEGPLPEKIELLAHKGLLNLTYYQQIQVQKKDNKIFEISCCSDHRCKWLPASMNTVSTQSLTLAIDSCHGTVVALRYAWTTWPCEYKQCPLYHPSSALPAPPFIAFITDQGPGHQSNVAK
PAD4 FP inh = blocks human protein arginine deiminase 4; inhibition, % at 6.36 µM; recombinant PAD4, RCA probe fluorescence polarization; 0.41% of 330,000 active; AID 485272;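 active means percent inhibition above a cutoff equal to the mean of all tested compounds plus 3 SD, cut at about 15% in these data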;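 further: 0% = PAD4 with RCA probe and DMSO and 100% = probe without PAD4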
Fam108B inh = Fam108B inhibition, counter-screen for RBBP9 inhibitors. recombinant Fam108B, FP-Rh probe fluorescence polarization. AID 1947. 0.33% of 300,000 active. inhibition, % at 9.51 µM;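 active means inhibition above the screen mean inhibition plus 3 SD, computed separately per campaign, cut at about 18% in these data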;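 further: inhibitors lower polarization as less probe binds the enzyme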
PRMT1 inh = blocks human protein arginine methyltransferase 1; Q99873; recombinant PRMT1, activity-based probe fluorescence polarization; inhibition, % at 2.79 µM; 1.3% of 370,000 active; AID 652257;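 active means inhibition above about 21% made by adding two undisclosed values, limit read from the data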
PME-1 inh = PME-1 (human) inhibition | inhibition, % at 5.9 µM | Q9Y570 | 0.53% of 320,000 active | recombinant PME-1, FP-Rh probe fluorescence polarization;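 active means inhibition above the campaign mean of all compounds plus 3 SD, cut at about 26% in these data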;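 further: competitive labeling of PME-1 active site by serine hydrolase directed probe; 0% = PME-1 with DMSO and 100% = wells lacking PME-1 enzyme; inhibitors block probe labeling so polarization falls and inhibition rises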
TCR-CD3 inh = human TCR-CD3 binding inhibition. TAMRA-labeled TCR probe fluorescence, biochemical. inhibition, % at 9.4 µM. 0.37% of 360,000 active. AID 651800; in the data active means inhibition above about 19%;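 further: recombinant mutant TCR 2C K166C tagged with TAMRA read by polarization; 0% = receptor in buffer alone and 100% = receptor with positive control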
PRMT1 confirm = PRMT1 (human) inhibition, FP confirmation. shares compounds with PRMT1 inh. recombinant His-PRMT1, activity-based probe fluorescence polarization. inhibition, % at 2.79 µM. 42% of 3,300 active. AID 687036;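 active means mean inhibition across replicates above the hit cutoff derived for the earlier primary screen, cut at about 22% in these data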
* hit, by the source's call; · = no result given. In the library only some 2.6% were active in any assay of this set; here they are far more common.

SMILES	SIAE inh	PAD4 FP inh	Fam108B inh	PRMT1 inh	PME-1 inh	TCR-CD3 inh	PRMT1 confirm
NS(=O)(=O)c1cccc(NC(=O)CSc2ncnc3ccccc23)c1	-7	9	-4	37*	7	-6	14
CCCC(=O)Nc1cc(OC)c(NC(=S)Nc2cccc(C)c2)cc1OC	9	·	·	39*	·	3	-5
COC(=O)c1ccc(Cn2ccc3ccc(-c4ccc5ccn(Cc6ccccc6)c5c4)cc32)cc1	-6	·	·	-1	·	·	·
NS(=O)(=O)c1ccc(-c2ccc(/C=C3\SC(=S)N(C4CCS(=O)(=O)C4)C3=O)o2)cc1 (centres undefined)	3	-16	-1	42*	-5	-14	-8
CCN1CCCC1CNC(=O)C(=O)NC(C)C (centres undefined)	-8	3	-4	-4	-1	1	·
CC(=O)N1C(=O)c2cccc3cccc(c23)C(=O)N1C(C)=O	·	2	2	·	8	·	·
COc1cc(C(=S)N2CCN(c3cccc(Cl)c3)CC2)ccc1O	15	-3	0	1	-1	5	·
COC(=O)[C@]12C[C@H](CC(=O)NCC34CC5CC(CC(C5)C3)C4)C(=O)N(Cc3ccc(Cl)cc3Cl)C1=C[C@H](C(C)(C)C)O[C@@H]2C	8	·	·	-6	·	·	·
COc1ccc(NC(=O)Nc2ccccc2C(=O)N2CCCC2)cc1OC	2	·	·	-4	·	·	·
O=C(Nc1ccc(C(=O)O)cc1)/C(=C\c1ccco1)NC(=O)c1ccco1	-2	-7	-2	47*	-15	-4	8
Cc1ccc(C(=O)COC(=O)c2cnccn2)cc1	3	-2	5	-1	-3	7	·
Oc1c(/C=N/c2ccccn2)sc2ccccc12	-12	2	-37	25*	-34	-19	15
COc1ccc(OC)c(-c2cc(C3CCN(c4cc(Cl)nc(N)n4)CC3)[nH]n2)c1	-2	-1	9	40*	11	-3	-1
COC1=C[C@H](C(=O)N[C@H]2CCCC[C@@H]2NC(C)=O)[C@H](C)[C@@H](c2ccccc2)CC1=O	1	·	·	-3	·	·	·
CCCN1CNC(=S)N(CC2CCCO2)C1 (centres undefined)	1	-6	0	67*	-6	-4	-4
Cc1ccc2cc(CN(Cc3ccco3)C(=O)c3cccs3)c(=O)[nH]c2c1	-5	-7	-4	30*	-12	-3	2
Cc1ccc(-c2cc(C(=O)Nc3ccccc3C(N)=O)c3ccccc3n2)o1	-12	1	-3	65*	3	-2	28*
Cc1ccc(OCc2nnc(SCC(=O)Nc3cccc4ccccc34)n2Cc2ccco2)cc1	-12	·	·	3	·	·	·
S=C(c1ccc(Br)cc1)N1CCN(Cc2ccccc2)CC1	-2	0	0	64*	-2	-9	77*
Cc1ccc(C(=S)N2CCN(Cc3ccccc3)CC2)s1	2	-1	6	42*	9	2	53*
Clc1cccc(Cc2c(-c3ccco3)nc3ccc(Cl)cn23)c1	6	·	·	47*	·	-2	17
Cc1c(C(=O)O)nn(-c2cccc(C(F)(F)F)c2)c(=O)c1C#N	-6	-4	1	29*	-1	9	0
CCOc1ccc(N2C(=O)CC(NC3CCN(C(=O)c4cccc(Cl)c4)CC3)C2=O)cc1 (centres undefined)	-6	-1	4	65*	-5	-7	2
Cc1ccc(NC(=O)Cn2nnc(-c3ccccc3F)n2)cc1C	5	·	·	17	·	·	·
Cc1ccc(-c2cc3nc(-c4ccccc4)cc(N4CCC5(CC4)OCCO5)n3n2)cc1	-10	-5	-10	-3	-3	-4	·
SMILES	SIAE inh	PAD4 FP inh	Fam108B inh	PRMT1 inh	PME-1 inh	TCR-CD3 inh	PRMT1 confirm
CC(C)c1ccccc1NC(=O)CCc1nc2ccccc2s1	4	-4	11	32*	-1	9	16
CCOC(=O)CNC(=O)CSc1nc(-c2ccccc2)ns1	-10	2	1	43*	1	-4	4
CN=Cc1sc2ccccc2c1O	-10	0	2	52*	-5	-9	27*
N#CC1=C2SCN(c3ccccc3)CN2C(=O)CC1c1ccccc1Cl (centres undefined)	4	-1	-1	20	2	5	·
COc1ccc(-n2c(SCC(=O)Nc3cccc4ccccc34)nnc2-c2ccco2)cc1	-2	·	·	1	·	·	·
COC(=O)C12CCCN1C1C(=O)N(Cc3ccc(C(N)=O)cc3)CC1C2 (centres undefined)	1	·	·	-1	·	·	·
O=C(NCc1ccc2c(c1)OCO2)c1ccco1	10	2	4	-4	-1	3	·
CCN(C(=O)COC(=O)Cc1coc2cc(C)ccc12)c1c(N)n(Cc2ccccc2)c(=O)[nH]c1=O	-2	-9	·	1	5	0	·
O=C(CSc1nnc(SCc2cccc3ccccc23)s1)Nc1ccc(S(=O)(=O)Nc2nccs2)cc1	-87	·	·	-5	·	·	·
O=C(CC(SCCO)c1ccc2c(c1)OCO2)c1ccco1 (centres undefined)	-3	3	0	39*	-2	4	44*
O=c1[nH]c(S)c(/C=C2\C=Nc3ccccc32)s1	-2	-4	18	48*	5	-8	31*
C=CCN1[C@H](CO)[C@H](c2ccc(C#CC3(O)CCCC3)cc2)[C@@H]1C#N	8	·	·	4	·	·	·
Cc1ccc(SC2=C(N(C)C)C(=O)c3ccccc3C2=O)cc1	-1	·	·	52*	·	-7	49*
Cn1c(=O)c(=O)n(C)c2cc(N3CCOCC3)c(NS(=O)(=O)c3ccc([N+](=O)[O-])cc3)cc21	3	-2	-1	25*	9	1	15
Nc1[nH]c(C(=O)c2ccc(Br)cc2)c(-c2ccc(Br)cc2)c1C(=O)N1CCCCC1	-13	·	·	1	·	·	·
COc1ccc(CCNC(=O)CNS(=O)(=O)c2ccc(N(C)C)c([N+](=O)[O-])c2)cc1OC	5	-4	-3	5	-3	-5	·
COc1ccc(N2C(=O)CC(NC34CC5CC(CC(C5)C3)C4)C2=O)c(OC)c1 (centres undefined)	3	1	3	89*	-2	6	4
CC(=O)NC1=C(NC2CCS(=O)(=O)C2)C(=O)c2ccccc2C1=O (centres undefined)	1	-13	-3	44*	-1	2	67*
COC(=O)c1ccc(Cn2ccc3ccc(-c4ccc5ccn(C(=O)c6ccc(C)cc6)c5c4)cc32)cc1	-9	·	·	-4	·	·	·
COc1ccc(N2CCN(CCNS(=O)(=O)c3ccccc3[N+](=O)[O-])CC2)cc1	-7	·	·	-7	·	·	·
N#Cc1ccccc1NC(=O)CSC1=Nc2ccccc2C2CC=NN12 (centres undefined)	0	3	-7	25*	-7	4	56*
CC(=O)Nc1ccc(NC2=CC(=O)c3ccccc3C2=O)cc1	2	-9	4	-3	0	6	·
c1ccc2c(C3=NNC(=NC4CCCCC4)SC3)c[nH]c2c1	7	-6	2	4	13	-2	·
CCN(C(=O)CSc1nnc(-c2cccc(Cl)c2)n1N)c1c(N)n(Cc2ccccc2)c(=O)[nH]c1=O	0	·	·	32*	·	-6	38*
O=C(CSc1ccc(-c2cccnc2)nn1)N1CCCC1	-6	-3	-5	0	3	-5	·
